Screens as filed in PubChem BioAssay.
ELG1 repair inh – blocks ELG1-dependent DNA repair in HEK293T cells. hit rate 2.3% among 330,000. HEK293T ELG1-luciferase reporter, luminescence, 16 h; DNA damage induced by 5-fluorouridine. Potency, µM (top dose mostly 46.1 µM), inactives show at the top dose activity change, negative = inhibition, most hits filed as inhibitors. AID 504467; also: % is scaled to controls: 0 for no effect and ±100 for the full control effect; nearly all actives have a fitted effect of over 55% in size
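Cells (2,000 per well) received 5-fluorouridine plus test compound or DMSO and were incubated 16 hr at 37 °C, 5% CO2. Luciferase activity was read by luminescence 30 min after ONE-Glo addition; signal suppression marked inhibition of damage-induced ELG1 function.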
ELG1 genotoxic – induces genotoxicity in HEK293T cells with luciferase-tagged ELG1; HEK293T ELG1-luciferase reporter, luminescence, 16 h; Potency, µM (top dose mostly 46 µM), inactives show at the highest dose activity change, positive = activation, hits mostly activators; hit rate 1.3% among 330,000; also: % of control where 0% means no effect; nearly all actives have a fitted effect of over 60% in size
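Reporter readout depends on ELG1 protein level, which increases with genetic stress. After 16 hr compound exposure at 37 °C, luciferase activity was quantified using ONE-Glo.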
SMN2 splice enh – enhancers of SMN2 splice variant expression; HEK293 SMN2-luciferase splicing reporter, luminescence, 30-36 h; Potency, µM (doses to about 46.1 µM), without a hit: top-dose activity change, positive = activation, most hits filed as activators; AID 1458; hit rate 2.8% among 210,000; also: % of control where 0% means no effect; nearly all actives have a fitted effect of over 55% in size
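HEK293 cells carry an SMN2 […]–luciferase reporter in which exon 7 inclusion puts luciferase in frame. Cells were plated 10-12 h before compound addition, then incubated 30-36 h at 37C. ONE-Glo luminescence was read; sodium butyrate at 4.5 mM final served as control.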
Rab9 promoter act – activators of Rab9 promoter; AID 485297; Potency, µM (titrated, usually from 9.22 µM), for the others: at the highest dose activation, negative = inhibition, usual class: activators; hit rate 2.8% among 320,000; Huh7 Rab9 promoter-luciferase reporter, luminescence, 24 h; also: % of control where 0% means no effect; nearly all actives have a fitted effect of over 60% in size
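Rab9 promoter-driven luciferase in stably transfected Huh7 cells; 1500 cells/well rested 2 h, exposed to compound in DMSO for 24 h at 37 °C, 5% CO2. Luminescence read 10 min after adding luciferase reagent at ambient temperature.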
FLuc counter – inhibits or activates purified firefly luciferase, miR-21 counter-screen; P08659; purified FLuc, Km substrates, luminescence inhibition; Potency, µM (titrated, usually from 57.5 µM), for inactives: at the top dose activity change, negative = inhibition, most hits filed as inhibitors; hit rate 6.9% among 360,000;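 also: plate controls were vehicle for no effect and reference inhibitor for full effect; nearly all actives have a fitted effect of over 55% in size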
Target sequence (P08659 whole entry, looked up): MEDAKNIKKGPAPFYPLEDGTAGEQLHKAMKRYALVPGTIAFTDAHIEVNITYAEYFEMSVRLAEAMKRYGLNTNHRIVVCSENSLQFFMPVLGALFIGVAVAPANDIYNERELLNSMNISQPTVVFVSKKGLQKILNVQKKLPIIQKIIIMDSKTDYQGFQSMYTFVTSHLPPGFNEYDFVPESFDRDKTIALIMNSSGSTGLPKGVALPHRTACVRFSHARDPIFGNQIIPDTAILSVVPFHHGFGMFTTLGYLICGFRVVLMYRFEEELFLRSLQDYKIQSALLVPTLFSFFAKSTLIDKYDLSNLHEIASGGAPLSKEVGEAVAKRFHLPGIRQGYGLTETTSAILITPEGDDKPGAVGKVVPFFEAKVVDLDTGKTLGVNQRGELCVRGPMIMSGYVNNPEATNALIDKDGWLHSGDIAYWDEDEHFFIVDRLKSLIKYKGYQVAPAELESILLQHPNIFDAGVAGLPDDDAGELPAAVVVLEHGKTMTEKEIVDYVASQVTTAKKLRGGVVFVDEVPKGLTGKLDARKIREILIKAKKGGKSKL
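Purified P. pyralis luciferase (10nM final) with 10uM D-luciferin and 10uM ATP (Km levels) in 50mM Tris acetate pH 7.5, 10mM Mg acetate, 0.01% Tween-20, 0.05% BSA; qHTS 6-point titration, ~60 µM downward; luminescence read.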
NPC1 promoter act – activates the NPC1 promoter; Huh7 NPC1 promoter luciferase reporter, 24 h; Potency, µM (highest dose often 9.22 µM), for the others: at the top dose activation, most hits filed as activators; hit rate 2.4% among 320,000; also: % of control where 0% means no effect; nearly all actives have a fitted effect of over 60% in size
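Quantitative HTS used a cell-based reporter: Huh7 cells stably bearing the NPC1 promoter upstream of luciferase were treated with compounds for 24 h, and promoter activation was read as luminescence.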
Numbers without * were called inactive; u = inconclusive; x = no result given; [ ] = remark or other dose. Only some compounds are listed: those with a hit (about 9.2% of all), similar ones and a draw of the others. Calls follow the shape of the dose curve; as a rule, active = well fitted curve in the direction sought with a large enough effect; inconclusive = small, poorly fitted or top-dose-only effect, or another doubt; inactive = no such curve, though single readings can be large; an effect the other way counts as inactive or inconclusive. Potency is read from the fitted curve at half-maximal effect.

SMILES | ELG1 repair inh | ELG1 genotoxic | SMN2 splice enh | Rab9 promoter act | FLuc counter | NPC1 promoter act
Cc1ccc(OCCCn2c(-c3ccc(Cl)cc3)nc3ccccc3c2=O)cc1C | x | x | -2.3% | x | -6.6% | x
Cc1ccc(N=Cc2c(O)c3ccccc3oc2=O)cc1F | 28.2% | -1.3% | x | 13.9% | 1.69µM* | -2.2%
Clc1ccc(-c2nnc(N3CCCC3)nn2)cc1 | u | u | 6.31µM* | 0.316µM* | 1.2µM* | u
Cc1ccsc1/C=N/Nc1nc(=O)[nH]nc1C | u | u | 17.8µM* | 2.82µM* | u | u
Cc1ccccc1NS(=O)(=O)c1nnc(NC(=O)CC(C)C)s1 | 13.5% | -2.2% | x | -0.5% | 3.4% | 1.2%
O=C(COC(=O)c1cccc(N2C(=O)C3CC=CCC3C2=O)c1)c1ccccc1 (stereo not given) | -3.3% | 3.8% | x | 2.3% | 2.39µM* | 19.4%
c1ccc(Cn2c(-c3ccccc3)nc3nc4ccccc4nc32)cc1 | 20.6µM* | -5.7% | -23.4% | -2.0% | -11.6% | -0.4%
COc1ccc(NC(=O)c2oc3ccccc3c2C)cn1 | -2.0% | 1.7% | x | 5.0% | 0.0% | 1.0%
Cc1ccc(-c2nc3c(c(SCc4ccc(Br)cc4)n2)Cc2c(CO)cnc(C)c2O3)cc1 | x | x | x | x | -0.2% | x
Cc1ccc(C)c(N=Cc2c(O)c3ccccc3oc2=O)c1 | 0.0% | 0.6% | x | -1.0% | 3.01µM* | -1.7%
CCCCN(CCCC)C(=O)CSc1nnc(-c2cc(OC)c(OC)c(OC)c2)o1 | 10.3µM* | -20.1% | -53.5% | -10.5% | 6.8% | -1.5%
C[C@@H]1CCC2[C@](C)(CO)C(O)CC[C@@]2(C)[C@@]12CC[C@](CO)(CCO)O2 (stereo not given in full) | x | x | -0.9% | x | x | x
CCCOc1ccc(Cl)cc1/C=C1/C(=O)ON=C1C | u | -1.0% | x | 2.9% | -19.8% | 6.1%
Cc1cc(C(=O)CSc2nnnn2C)c(C)n1-c1cccc(F)c1 | u | u | 12.6µM* | 1.26µM* | 7.57µM* | 3.98µM*
CC1CCCN(C(=O)COC(=O)COc2ccc(Cl)cc2)C1 (stereo not given) | 5.2% | 1.4% | x | x | x | x
CCOC(=O)c1c(N)sc(C(=O)Nc2ccccc2F)c1C | u | u | 8.91µM* | 0.398µM* | 1.9µM* | 2.51µM*
COc1ccc(CNC(=O)Cn2ccc3cc(S(=O)(=O)N4CCCCC4)ccc32)cc1OC | x | x | x | x | 3.0% | x
Cc1onc(-c2ccccc2)c1C(=O)OCC(=O)Nc1ccc(Cl)cc1 | u | -7.1% | x | -9.3% | x | 3.1%
O=c1c2ccccc2nc(SCc2nc3ccccc3s2)n1CCCO | u | u | 14.1µM* | 2.82µM* | 13.5µM* | u
c1ccc(-c2ccc3[nH]ccc3c2)cc1 | u | u | x | -2.2% | u | u
O=C(Nc1ccc2c(c1)OCCO2)c1cc2ccccc2o1 | u | u | 1.26µM* | 0.447µM* | 1.07µM* | 0.891µM*
CCOc1ccc(C(C)=O)cc1COC(=O)c1ccc2c(c1)NC(=O)CS2 | 16.4µM* | -6.5% | x | -3.9% | x | -5.7%
Cc1cc(NC(=O)CCC(=O)N(c2ccccc2C)C(C(=O)NC2CCCC2)c2ccccc2)no1 (stereo not given) | -16.1% | -11.3% | x | -2.2% | 3.1% | -0.2%
COc1ccccc1N1CCN(/N=C/c2cc(OC)c(O)c(OC)c2)CC1 | -2.2% | 2.2% | 27.1% | -0.4% | u | -1.7%
COc1ccc(CN(C)CC(=O)Nc2sc3c(c2C#N)CCC3)cc1OC | u | -2.6% | -57.2% | -3.9% | 4.8% | -9.7%
Cc1ccc(N2Cc3ccccc3C2=O)cc1 | u | 1.64µM* | x | 0.501µM* | 1.9µM* | 0.447µM*
COc1ccccc1N1CCN(/N=C\c2cccnc2)CC1 | u | 5.3% | x | 4.1% | -18.4% | -3.2%
CCCC(=O)Oc1c(Sc2ccc(C)cc2)c(C)nn1-c1ccccc1 | x | x | 6.0% | x | u | x
